Experimental data taken from PubChem BioAssay AID720504 (National Center for Advancing Translational Sciences (NCATS), 2013).
About 10,000 (2.8%) of roughly 360,000 compounds were called active. Roughly 4% stayed inconclusive and do not appear here. Many of the other results were omitted from the sample, so actives are more common in it than they were. A number with no mark means an inactive call. The call rests on the fitted dose curve; in most records, active means well fitted inhibition curve with a large enough effect; inconclusive means small, poorly fitted or top-dose-only effect; inactive means flat fitted curve, though single readings scatter.
Further: nearly all actives have a fitted effect of over 65% in size.
On the % scale 0 is the no-effect control and ±100 the full control effect; potency means the concentration at half of the fitted maximal effect.
Wherever max response, negative = inhibition is given: series mostly up to about 57 µM.

What follows are compounds tested against Serine/threonine-protein kinase PLK1 (Homo sapiens) (UniProt P53350) (assay: qHTS for Inhibitors of PLK1-PDB (polo-like kinase 1 - polo-box domain): Primary Screen). Conditions: Plk1 PBD binding of FITC phosphopeptide, fluorescence polarization.
Chain of Serine/threonine-protein kinase PLK1 (Homo sapiens) (P53350 whole entry, looked up, the tested form may be a part): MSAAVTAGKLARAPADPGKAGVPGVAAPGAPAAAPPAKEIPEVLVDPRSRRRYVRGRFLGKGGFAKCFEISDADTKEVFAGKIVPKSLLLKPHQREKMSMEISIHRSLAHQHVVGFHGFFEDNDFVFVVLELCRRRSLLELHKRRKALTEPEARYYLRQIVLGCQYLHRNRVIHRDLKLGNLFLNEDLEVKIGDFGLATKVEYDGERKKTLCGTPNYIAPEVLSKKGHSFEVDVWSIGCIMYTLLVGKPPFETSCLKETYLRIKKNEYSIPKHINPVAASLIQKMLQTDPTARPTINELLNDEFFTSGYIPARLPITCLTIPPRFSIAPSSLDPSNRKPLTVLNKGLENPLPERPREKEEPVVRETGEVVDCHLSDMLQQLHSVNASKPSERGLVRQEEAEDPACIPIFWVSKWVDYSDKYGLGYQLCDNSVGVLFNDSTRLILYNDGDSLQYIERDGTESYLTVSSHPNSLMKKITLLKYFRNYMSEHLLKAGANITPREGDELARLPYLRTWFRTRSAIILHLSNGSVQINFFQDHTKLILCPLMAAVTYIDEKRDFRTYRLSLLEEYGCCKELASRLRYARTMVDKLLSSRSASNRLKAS
Source text: The polo-like kinase 1 (Plk1) is a member of a conserved subfamily of serine / threonine protein kinases that plays a pivotal roles in cell proliferation. It has a C-terminal non-catalytic region called the polo-box domain (PBD) that plays a crucial role in the subcellular localization of the Plk1. […] Furthermore, depletion of the overexpressed Plk1 by RNAi efficiently induces apoptotic cell death in cancer and reduces tumor growth in mouse xenograft models. Thus, targeting Plk1 is an appealing strategy for anti-cancer therapy. Therefore, this project aimed to screen the Molecular Libraries Small Molecule Repository (MLSMR) using a novel approach to find inhibitors that target the Plk1 PBD instead of the conventional N-terminal catalytic domain. This project employed a fluorescence polarization (FP) assay using a FITC-conjugated phospho-9-mer (p-9-mer) peptide and purified human Plk1 PBD protein. The identified small molecule inhibitors of Plk1 PBD can then further be developed into useful tools for biomedical and clinical research that complements or replaces current relevant disease therapy. NIH Chemical Genomics Center [NCGC] NIH Molecular Libraries Probe Centers Network [MLPCN] MLPCN Grant: MH100728 Assay Submitter (PI): Kyung Lee, NCI
Four microliter of 25 nM FITC-p-9-mer + 60 nM Plk1 PBD in buffer solution (final concentrations 25 nM and 60 nM respectively) or 4 uL of 25 nM FITC-p-9-mer (final concentration 25 nM) in buffer will be dispensed into a 1,536 Greiner medium-binding black solid plate. Small molecules at final concentrations of 18 nM to 57 uM and positive control phospho-9-mer (sequence: Ac-PPLHSpTAI-NH2) at final concentrations 26 nM to 57 uM and phospho-13-mer (sequence: Ac-[…]pTAI-NH2) at final concentrations of 1 nM to 2.3 uM will be pin-transferred (23 nL) to the plate via a Kalypsys pin-tool robotics equipped with a 1,536-pin array. The reaction plate will be centrifuged for 1 min at 1000 rpm and incubated at room temperature for 10 min. The FITC fluorescence signals will be read using the PerkinElmer ViewLux plate reader at 480 / 20 nm excitation and 540 / 20 nm S and P polarization emission wavelengths. Reagent bottles will be kept submerged into 4 °C recirculating chiller bath and all liquid lines will be covered with aluminum foil to minimize degradation. Library plates will be screened starting from the lowest to the highest concentrations to minimize compound carryover. Vehicle only plates, with DMSO being pin-transferred instead of compound solutions, will be included regularly throughout the screen to record any systematic shifts in assay signal.
For `CCN(CC)C(=O)Oc1ccc(OC(=O)N(CC)CC)cc1`, the Potency was 16.8 µM (active). `O=C1NCN(c2ccccc2)C12CCN(C(c1cccs1)c1nnnn1C1CCCCC1)CC2` (centres undefined) was tested, and the max response, negative = inhibition was -2.86%. `OC1/C(=C/c2ccc(C(F)(F)F)cc2)N2CCC1CC2` (centres undefined) showed a max response, negative = inhibition of 3.89%. Work on `O=C(NC(c1ccc(Cl)cc1)P(=O)(Oc1ccccc1)Oc1ccccc1)OCc1ccccc1` (centres undefined) yielded a max response, negative = inhibition of 0.141%. Compound `CC(=O)Nc1ccccc1C(=O)OCC(=O)c1cccc2ccccc12` has a max response, negative = inhibition of -5.92%. Work on `O=c1[nH]c2ccccc2n1C1CCN(C(c2ccccc2)c2nnnn2Cc2ccccc2)CC1` (centres undefined) yielded a max response, negative = inhibition of 3.89%. `CN(C)CC1Oc2ccccc2OC1(O)c1ccccc1` (centres undefined) was tested, and the Potency was 5.32 µM (active). With `CC1=C(C(=O)Nc2ccccc2)SCCO1` the max response, negative = inhibition was -5.57%. `CCCCCCCCCCCCn1ccc(=N)cc1` was tested, and the max response, negative = inhibition was -4.33%. `Cc1cc(C)c2c(c1)NP(=S)(c1ccccc1)N2` (centres undefined) gave a max response, negative = inhibition of -17.9%. For `COC(=O)C1=C(c2cc3ccccc3o2)C[C@@H]2CC[C@H]1N2C(=O)NC1CCCCC1`, the max response, negative = inhibition was 0.442%. For `OC(CNC1CCCCC1)c1ccccc1` (centres undefined), the max response, negative = inhibition was -2.72%. With `COc1cccc(N2C(=O)NC(=O)/C(=C\c3ccc([N+](=O)[O-])s3)C2=O)c1` the Potency was 5.32 µM (active). In the case of `CCc1nc2ccccc2c(=O)n1-c1cccc(OC)c1`, the max response, negative = inhibition is reported as -4.27%. Compound `CCN(CC)C(=O)Oc1ccc(NC(=O)N2CCOCC2)cc1` has a max response, negative = inhibition of -7.81%. For `COP(=O)(NS(=O)(=O)c1ccccc1)OC`, the max response, negative = inhibition was -7.79%. For `CC(c1ccccc1)(c1ccccc1)c1ccncc1`, the max response, negative = inhibition was -1.65%. With `O=C(O)C1CSC(c2cccnc2)N1` (centres undefined) the max response, negative = inhibition was -10%. For `COc1ccc2c(c1)NP(=S)(c1ccccc1)N2` (centres undefined), the Potency was 3.36 µM (active). Compound `CC(C)c1ccc(O)c(CN2CCN(c3ccccc3)CC2)c1` has a max response, negative = inhibition of 6.47%. Compound `O=C(c1cc(S(=O)(=O)N2CCOCC2)ccc1F)N1CCC2(CC1)OCCO2` has a max response, negative = inhibition of -4.68%. `C[N+]1(C)CCOC(O)(c2ccc(-c3ccc(C4(O)C[N+](C)(C)CCO4)cc3)cc2)C1` (centres undefined) gave a max response, negative = inhibition of -17.9%. Compound `CCOC(=O)C1=C(C)OC(N)=C(C(=O)OC)C12C(=O)Nc1ccc(Br)cc12` (centres undefined) has a max response, negative = inhibition of 0.0447%. `C=CC12CN(C)[C@@H]3C4CO[C@H](C[C@H]41)[C@]1(C(=O)Nc4ccccc41)[C@@H]32` (some centres undefined) gave a max response, negative = inhibition of -7.71%. `O=C(NCC1=C(c2ccc3ccccc3c2)C[C@@H]2CC[C@H]1N2Cc1ccco1)c1cccs1` was tested, and the max response, negative = inhibition was -9.52%. Compound `COc1ccccc1C1=NCc2nnc(CSC)n2-c2ccc(Cl)cc21` has a max response, negative = inhibition of 2.66%. For `CCC1(C)CC(CCNCc2ccc(N(C)C)cc2)(c2ccc(F)cc2)CCO1` (centres undefined), the max response, negative = inhibition was -1.51%. `C/C=C/CC1(CC)C(=O)NC(=S)NC1=O` was tested, and the max response, negative = inhibition was -7.94%. `CCOC(=O)C(O)(c1ccc(N)c(OC)c1)C(F)(F)F` (centres undefined) gave a max response, negative = inhibition of -1.46%. `CN1CCC(N(C)Cc2cccnc2)CC1` gave a max response, negative = inhibition of -7.61%. `COc1cccc(C(c2nnnn2-c2ccc3c(c2)OCCO3)N2CCC3(CC2)C(=O)NCN3c2ccccc2)c1OC` (centres undefined) was tested, and the max response, negative = inhibition was -7.89%. In the case of `COc1cc(C(=S)N2CCOCC2)ccc1O`, the Potency is reported as 11.9 µM (active). In the case of `COc1ccccc1OC(=O)c1ccc(C)c(S(=O)(=O)N2CCOCC2)c1`, the max response, negative = inhibition is reported as -17.4%. In the case of `CCOC(=O)C1(Cc2ccc(Cl)cc2)CCN(C(C)CCn2cccn2)CC1` (centres undefined), the max response, negative = inhibition is reported as -2.75%. `CN(C)C(=O)Oc1ccc(OCc2cccc[n+]2C)cc1` gave a max response, negative = inhibition of -4.14%. For `COc1ccc(-n2c(O)c(C(C)=Nc3ccc4c(c3)CCC4)c(=O)[nH]c2=O)cc1`, the max response, negative = inhibition was 2.28%. In the case of `COc1ccccc1N=Nc1c(O)[nH]c(=S)[nH]c1=O`, the max response, negative = inhibition is reported as 13.3%. In the case of `CCn1cc(CN2CCCC(C(=O)c3cccc(C(F)(F)F)c3)C2)cn1` (centres undefined), the max response, negative = inhibition is reported as -6.76%. With `CN(C)C(=O)Oc1cc(=O)n2c3c(cccc13)CCC2` the max response, negative = inhibition was -13.7%. With `Cc1ccc(-n2c(C)cc(/C=C3\C(=O)NC(=O)N(C)C3=O)c2C)cc1C` the max response, negative = inhibition was -15.6%. In the case of `CC1CCCN1CCC(C(N)=O)(c1ccccc1)c1ccccc1` (centres undefined), the max response, negative = inhibition is reported as -4.65%. With `COc1ccccc1CN1CCN(C(=O)Cc2ccccc2)CC1` the max response, negative = inhibition was 3.36%. In the case of `O=C(O)CCn1cc(C=C2C(=O)NC(=S)NC2=O)c(-c2cccc(Br)c2)n1`, the Potency is reported as 4.74 µM (active). `O=C1NC(=O)C(C/C=C/c2ccccc2)C(=O)N1` was tested, and the max response, negative = inhibition was -29.7%. In the case of `O=c1[nH]c2ccccc2n1C1CCN(C(c2ccnc3ccccc23)c2nnnn2Cc2ccccc2)CC1` (centres undefined), the max response, negative = inhibition is reported as 3%. `CCOc1ccc(-c2cc(C)[n+](CCN(CC)CC)c(-c3ccc(OCC)cc3)c2)cc1` gave a max response, negative = inhibition of -4.15%. `S=C(NCCc1ccccc1)N1Cc2cc(N3CCOCC3)ccc2-n2nncc2C1` was tested, and the max response, negative = inhibition was -7.87%. `CCN(CC)C(=O)c1ccc(NC(=O)c2cc(-n3cnnc3)ccc2Cl)cc1` gave a max response, negative = inhibition of -5.96%. In the case of `O=C1NC(=O)N(c2ccccc2)C(=O)/C1=C/c1ccc([N+](=O)[O-])s1`, the Potency is reported as 2.67 µM (active). For `COc1cccc(N2C(=O)NC(=O)/C(=C\c3cn(C)c4ccccc34)C2=O)c1`, the Potency was 9.47 µM (active). For `CC(CC(C#N)(c1ccccc1)c1ccccc1)N1CCCCC1` (centres undefined), the max response, negative = inhibition was -6.42%. `COc1ccc(C(=O)C2CCCN(Cc3ccc(C)s3)C2)cc1OC` (centres undefined) gave a max response, negative = inhibition of -12.4%. `C[C@H]1CN([C@@H](C)CO)C(=O)CCCn2nncc2CO[C@H]1CN(C)C(=O)Oc1ccccc1` gave a max response, negative = inhibition of -3.55%. Compound `CC(=CCOc1ccc2ccc(=O)oc2c1)C1=CC(=O)C(C)(C)O1` has a max response, negative = inhibition of -1.51%. For `O=c1[nH]c(=S)[nH]c(O)c1/C=C1\C=Nc2ccccc21`, the Potency was 1.19 µM (active). `COc1ccc(-c2nn(CCC#N)cc2C(=O)O)cc1` showed a max response, negative = inhibition of -2.51%. For `CCN1C(=O)C(=Cc2c(C)n(CC(=O)NCC3CCCO3)c3ccccc23)C(=O)N(CC)C1=S` (centres undefined), the Potency was 1.06 µM (active). `CCc1cccc2c(C#N)cn(CC(=O)N3CCOCC3)c12` was tested, and the max response, negative = inhibition was -5.32%. `Cc1ccnc(-n2c(C)cc(/C=C3\C(=O)NC(=S)N(C)C3=O)c2C)c1` was tested, and the Potency was 2.38 µM (active).
